# Compound activity (PubChem)
# STAT1 act – activators of IFN-gamma induced STAT1 signaling; NIH 3T3 STAT1-luciferase reporter, luminescence; 100% = IFN-gamma alone, no compound; activation (% of control), % at 5.5 µM; actives 2.6% (n = 200,000); AID 932;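 active means activation above the screen-wide mean activation plus 3 SD, cut at about 130% in these data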
# Hsp70 activator – switches on Hsp70 transcription | HeLa Hsp70 promoter luciferase reporter, luminescence; scaled: vehicle 0, proteasome-inhibitor control 100% | activation, % at 10 µM | actives 0.04% (n = 200,000) | AID 1203;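 active means activation above the mean across all tested compounds plus 3 SD, cutoff set per campaign, cut at about 5.5% in these data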
# Wee1 degr inh – human Wee1 degradation inhibition, primary screen; P30291; HeLa Luc-Wee1K328M stability, luciferase luminescence; 100% = proteasome inhibitor MG132 effect; reporter increase, % at 5 µM; actives 1.2% (n = 220,000); AID 1321;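 active means activation above the mean of all tested compounds plus 3 SD, set per screening run, cut at about 8.8% in these data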;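 further: cells exposed to compound for 20 h before luminescence read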
# Target sequence (P30291 whole entry K328M): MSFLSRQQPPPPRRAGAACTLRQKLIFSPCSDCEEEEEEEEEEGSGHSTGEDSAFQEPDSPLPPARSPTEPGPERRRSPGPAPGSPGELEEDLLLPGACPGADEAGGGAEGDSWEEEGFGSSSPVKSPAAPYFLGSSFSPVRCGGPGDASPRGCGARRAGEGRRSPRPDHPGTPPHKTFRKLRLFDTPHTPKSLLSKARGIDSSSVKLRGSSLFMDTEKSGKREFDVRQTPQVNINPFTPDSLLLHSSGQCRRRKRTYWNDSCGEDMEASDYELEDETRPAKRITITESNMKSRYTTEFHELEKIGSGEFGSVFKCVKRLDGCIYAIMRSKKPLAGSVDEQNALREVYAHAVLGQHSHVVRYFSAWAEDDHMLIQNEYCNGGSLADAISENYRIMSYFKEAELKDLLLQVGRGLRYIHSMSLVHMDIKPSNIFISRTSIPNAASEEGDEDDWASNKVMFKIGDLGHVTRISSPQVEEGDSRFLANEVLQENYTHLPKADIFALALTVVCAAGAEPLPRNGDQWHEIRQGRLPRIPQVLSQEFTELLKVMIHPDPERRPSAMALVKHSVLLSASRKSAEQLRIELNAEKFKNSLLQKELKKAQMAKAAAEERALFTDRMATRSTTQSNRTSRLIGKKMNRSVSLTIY
# APP transl inh – APP translation inhibition; inhibition, % at 2 µM; SH-SY5Y APP 5'UTR-luciferase reporter, luminescence; actives 0.82% (n = 190,000);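 active means inhibition above a set limit, derived from the sample mean plus 3 SD, cut at about 45% in these data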
# NF-kB neuron act – NF-kB expression increase, human neuronal cells. NF-kB reporter expression; stronger effect = higher value. fold change at 12.5 µM. actives 1.6% (n = 190,000); in the data active means fold change above about 3.3
# APP 5'UTR act – activates APP 5'UTR luciferase reporter. SH-SY5Y APP 5'UTR luciferase reporter, luminescence; zero percent = DMSO vehicle wells. activation, % at 2 µM. actives 1% (n = 190,000). AID 1276;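 active means activation above a set limit, based on mean plus 3 SD of controls, cut at about 140% in these data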
# A number is an active result; i = inactive; nt = no result shown. An excerpt weighted towards active compounds, which were near 4.8% of everything screened.
SMILES,STAT1 act,Hsp70 activator,Wee1 degr inh,APP transl inh,NF-kB neuron act,APP 5'UTR act
Nc1nnc(-c2ccccc2F)s1,i,i,i,i,i,i
Cc1nn2cc(-c3ccc(N)cc3)nc2s1,139,i,i,i,i,i
Cc1ccc(-c2nc(C#N)c(N3CCCCC3)o2)cc1,i,i,9.7,i,i,i
C=CCn1c(SCc2cc(C(C)=O)ccc2OCC)nc2ccccc2c1=O,i,i,i,93,i,i
COc1ccc(NS(=O)(=O)c2ccc(NS(C)(=O)=O)cc2)cc1,i,i,i,i,i,i
O=C(O)c1cnc(-c2ccccc2)nc1C(F)(F)F,i,i,11,i,i,i
CCC(=O)Oc1ccc2oc(=O)cc(C)c2c1,i,i,i,i,i,i
Cc1nn(CC(O)COc2ccc3c(c2)CCC3)c(C)c1C (configuration not stated),i,i,i,i,i,i
O=c1oc2ccccc2cc1-c1cn2ccccc2n1,i,i,i,i,i,i
CC(C)CN(C(=O)COC(=O)CNC(=O)c1ccccc1F)C1CCS(=O)(=O)C1 (configuration not stated),i,i,i,i,i,i
CCOC(=O)c1c(NC(=O)CN2C(=O)NC3(CCCCC3C)C2=O)sc(C)c1C (configuration not stated),i,i,i,i,i,i
Cc1ccc(/C=N/NC(=O)c2cccc([N+](=O)[O-])c2)o1,i,i,i,62,i,i
Brc1ccc(N/N=C(/N=Nc2nn[nH]n2)c2ccccc2)cc1,i,i,i,58.5,i,i
O=C(/C=C/c1cc(Br)ccc1O)c1ccco1,nt,nt,i,nt,nt,nt
CCc1ccc(NC(=O)c2ccccc2SC)cc1,129,i,i,i,i,i
COc1ccc(C(=O)Nc2c(Cl)cc(Cl)cc2C(=O)N2CCOCC2)cc1,i,i,8.9,i,i,i
COc1ccc(NC(=O)COc2ccc(/C=N/NC(=O)c3cccnc3)cc2OC)cc1,i,i,i,i,i,i
CC(Oc1cccc2c1OC(C)(C)C2)C(=O)O (configuration not stated),i,i,i,66.9,i,i
CCCCN(C(=O)c1cc2ccccc2o1)c1c(N)n(CC(C)C)c(=O)[nH]c1=O,i,i,i,54,i,i
O=C(/C=C/c1ccco1)NCc1ccco1,nt,nt,i,nt,nt,nt
NC(=O)c1ccccc1,i,i,i,i,i,i
COCc1cc(=O)n2[nH]c(-c3ccccc3)cc2n1,i,i,i,i,i,i
O=C(O)CN1C(=O)NC2(CCOc3ccccc32)C1=O (configuration not stated),nt,nt,9.8,nt,nt,nt
COc1ccc(NC(=S)N2CCOCC2)c(OC)c1,i,i,i,i,i,i
CC(C)n1c(-c2ccc(N(C)C)cc2)nc2ccccc21,i,i,i,i,i,170
SMILES,STAT1 act,Hsp70 activator,Wee1 degr inh,APP transl inh,NF-kB neuron act,APP 5'UTR act
Cc1cc2n(n1)C(c1ccsc1)Nc1ccccc1-2 (configuration not stated),i,i,i,i,i,i
CSc1ccccc1C(=O)NC1CCCC1,i,i,8.9,i,i,i
C=CCn1c(SCC(=O)c2[nH]c(C)c(C(=O)OCC)c2C)nc2scc(-c3ccc(OC)cc3)c2c1=O,i,i,i,60,i,i
c1ccc(SCCOCCn2cncn2)cc1,i,i,i,i,i,i
CSc1cccc(NC(=O)c2cnn3ccccc23)c1,nt,nt,i,nt,nt,nt
O=C(CN1CCN(S(=O)(=O)c2ccccc2)CC1)NC(=O)NCc1ccco1,nt,nt,i,nt,nt,nt
COc1ccc(C(=O)NCc2ccc(Cl)c(Cl)c2)cc1OC,i,i,i,i,i,i
CC(=O)Nc1ccc(C(=O)NCCc2ccccc2)cc1,i,i,i,i,i,i
COC(=O)c1ccccc1NC(=O)N[C@@H](C)C(=O)OC,i,i,i,76.2,i,i
O=C(O)/C=C/c1ccc2noc(-c3ccccc3)c2c1,i,i,26,i,nt,i
Cc1nn(S(=O)(=O)N2CCOCC2)c(C)c1Br,i,i,i,i,i,i
O=C(CN1CCCC1)Nc1ccc(NC(=O)Nc2ccccc2)cc1,130.9,i,i,i,i,i
COc1ccc(/C=N/NC(=O)CN(c2ccc(OC)cc2)S(=O)(=O)c2ccccc2)cc1,i,i,i,i,i,i
